FLuc modulator = inhibits or activates purified firefly luciferase, miR-21 counter-screen. purified FLuc, Km substrates, luminescence inhibition. Potency, µM (titrated, usually from 57.5 µM), for inactives: at the top dose activity change, negative = inhibition, most hits filed as inhibitors. 360,000 compounds, 6.9% hits. P08659;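 note: plate controls were vehicle for no effect and reference inhibitor for full effect; nearly all actives have a fitted effect of over 55% in size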
Target sequence (P08659 whole entry, looked up): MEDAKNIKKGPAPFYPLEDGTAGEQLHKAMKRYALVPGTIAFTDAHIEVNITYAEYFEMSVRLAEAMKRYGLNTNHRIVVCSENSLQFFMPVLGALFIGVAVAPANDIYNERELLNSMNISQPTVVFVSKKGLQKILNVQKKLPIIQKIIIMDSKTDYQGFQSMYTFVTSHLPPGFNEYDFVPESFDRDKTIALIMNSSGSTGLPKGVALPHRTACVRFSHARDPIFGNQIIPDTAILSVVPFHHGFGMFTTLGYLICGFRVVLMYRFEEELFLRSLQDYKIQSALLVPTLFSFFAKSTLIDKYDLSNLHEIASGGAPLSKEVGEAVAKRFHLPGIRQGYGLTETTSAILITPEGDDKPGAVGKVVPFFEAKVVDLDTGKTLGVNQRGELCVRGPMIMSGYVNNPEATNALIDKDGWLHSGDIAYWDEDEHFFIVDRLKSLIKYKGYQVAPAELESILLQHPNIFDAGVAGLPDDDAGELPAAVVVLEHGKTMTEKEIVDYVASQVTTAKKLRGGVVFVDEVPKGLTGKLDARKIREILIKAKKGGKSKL
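Purified P. pyralis luciferase, 10 nM final, with Km-level 10 uM D-luciferin and 10 uM ATP in 50 mM Tris acetate pH 7.5, 10 mM Mg acetate, 0.01% Tween-20, 0.05% BSA; 6-point qHTS titration about 60 µM downward; luminescence read.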
SMN2 splice enh = SMN2 splice variant enhancement. Potency, µM (highest dose often 46.1 µM), for inactives: at the top dose activity change, positive = activation, hits mostly activators. HEK293 SMN2-luciferase splicing reporter, luminescence, 30-36 h. 210,000 compounds, 2.8% hits; note: % of control where 0% means no effect; nearly all actives have a fitted effect of over 55% in size
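HEK293 cells carry an SMN2 […]–luciferase reporter in which exon 7 inclusion puts luciferase in frame. Cells were plated 10-12 h before compound addition, then incubated 30-36 h at 37C. ONE-Glo luminescence was read; sodium butyrate at 4.5 mM final served as control.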
Rab9 promoter act = Rab9 promoter activation; Huh7 Rab9 promoter-luciferase reporter, luminescence, 24 h; Potency, µM (top dose mostly 9.22 µM), inactives show at the highest dose activation, negative = inhibition, hits mostly activators; 320,000 compounds, 2.8% hits; AID 485297; note: % of control where 0% means no effect; nearly all actives have a fitted effect of over 60% in size
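Huh7 cells stably carrying a Rab9 promoter-luciferase reporter, 1500 cells per well in OP-MEM I with 10% FBS, treated with compound 24 hours at 37C. Luciferase activity read by luminescence after 10 minutes with Amplite reagent.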
Luc counter = counter-screen: inhibitors of Kinase-Glo firefly luciferase; Q27757; Kinase-Glo luciferase, ATP luminescence, 8 min; Potency, µM (highest dose often 38.3 µM), inactives show at the highest dose activity change, negative = inhibition, most hits filed as inhibitors; 200,000 compounds, 0.28% hits; AID 1379; note: % is set by controls: 0 for no effect and ±100 for the full control effect; nearly all actives have a fitted effect of over 60% in size
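Luminescence was the read-out, taken after 8-minute incubation at ambient temperature. Luciferase turned over luciferin with 10 uM ATP in imidazole pH 7.2 buffer containing KCl, MgCl2, Tween 20 and BSA.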
NPC1 prom act = activates the NPC1 promoter; Huh7 NPC1 promoter luciferase reporter, 24 h; Potency, µM (doses to about 9.22 µM), inactives show at the top dose activation, actives largely listed as activators; 320,000 compounds, 2.4% hits; note: % of control where 0% means no effect; nearly all actives have a fitted effect of over 60% in size
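Quantitative HTS used a cell-based reporter: Huh7 cells stably bearing the NPC1 promoter upstream of luciferase were treated with compounds for 24 h, and promoter activation was read as luminescence.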
ELG1 genotoxic = induces genotoxicity in HEK293T cells with luciferase-tagged ELG1. HEK293T ELG1-luciferase reporter, luminescence, 16 h. Potency, µM (doses to about 46 µM), for the others: at the highest dose activity change, positive = activation, actives largely listed as activators. 330,000 compounds, 1.3% hits; note: % of control where 0% means no effect; nearly all actives have a fitted effect of over 60% in size
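Quantitative HTS format in 1536-well plates. HEK293T ELG1-luciferase reporter cells receive test compound and are incubated 16 hr at 37 °C, 5% CO2; ONE-Glo added, 30 min room temperature, then luminescence read.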
* = called active by the depositor; ? = inconclusive; . = not tested or not shown; [ ] = dose if it differs, or a comment. Compounds with a hit are over-represented: about 7.4% of the library has one in this group of screens. Calls come from the whole dose curve; as a rule, active = well fitted curve in the direction sought with a large enough effect; inconclusive = small, poorly fitted or top-dose-only effect, or another doubt; inactive = no such curve, though single readings can be large; an effect the other way counts as inactive or inconclusive. Potency is the fitted concentration of half-maximal effect.

SMILES | FLuc modulator | SMN2 splice enh | Rab9 promoter act | Luc counter | NPC1 prom act | ELG1 genotoxic
CCOC(=O)C(C)On1c(-c2ccccc2)nc2ccc([N+](=O)[O-])cc21 (configuration not stated) | -11%[2.3 µM] | 28% | ? | -3% | ? | 3%
c1csc(-c2nnc(-c3ccc(N4CCOCC4)cc3)o2)c1 | 1.2µM* | 1.3µM* | 0.63µM* | 9% | 0.35µM* | 1.3µM*
CCOc1ccc2nc(N3CCN(C(=O)c4ccco4)CC3)sc2c1 | 21µM* | . | . | . | . | .
CCOC(=O)CSc1nc2ccccc2c(=O)n1CCc1ccc(OC)c(OC)c1 | -13% | . | . | . | . | .
Cc1cccc(N(C)S(=O)(=O)c2nnc(NC(=O)C(C)(C)C)s2)c1 | -2% | . | . | . | . | .
N/C(=N/OC(=O)c1ccccc1F)c1nonc1N | 4.8µM* | 11% | -2% | 11µM* | 13% | 13%
COc1ccc(NC(=O)N2CCC(CN3CCCC3)CC2)c(OC)c1 | 2% | . | . | . | . | .
Clc1ccc(N2CCN(c3ncnc4c3nc3n4CCCC3)CC2)cc1 | -8% | . | . | . | . | .
COc1ccc(-c2ccc(SCC(=O)c3cccs3)nn2)cc1 | 11µM* | 13µM* | 27% | 1% | 12% | ?
Fc1ccc(CSc2ncnc3scc(-c4ccccc4)c23)cc1 | 0% | -3%[1.84 µM] | 1% | -1% | -2% | 4%
Cc1ccc(CN2CCSc3ccc(C(=O)Nc4cc(C)cc(C)c4)cc32)cc1 | 6% | -16% | . | . | . | .
CC(C)c1ccc(C2c3c(-c4ccccc4O)n[nH]c3C(=O)N2Cc2ccncc2)cc1 (configuration not stated) | 2% | 8% | . | . | . | .
COC(=O)c1ccccc1NC(=O)c1ccc2c(c1)CC(C)O2 (configuration not stated) | 17µM* | . | 2.2µM* | . | 28% | 5%
O=C1OCC2OC(O)C(O)C(O)C2OC(=O)c2cc(O)c(O)c(O)c2-c2c(O)c(O)c3oc(=O)c4c(c(O)c(O)c5oc(=O)c2c3c54)-c2c1cc(O)c(O)c2O (configuration not stated) | 27µM* | . | -12% | . | -3% | 1%
Cc1ccc(N=CNc2ccc(C)cc2C)c(C)c1 | 15µM* | . | 13% | . | -4% | 3%
Cc1sc(NC(=O)c2ccc(Cl)s2)c(C(N)=O)c1C | 2.4µM* | 10µM* | ? | -10% | ? | 1.6µM*
COCCNC(=O)CSc1nc(-c2ccc(F)cc2)[nH]c1-c1ccc(Cl)cc1 | 1% | 22% | . | . | . | .
C=CCc1c(C)nc(C)nc1N/N=C/c1ccc(N(C)C)cc1 | -3% | -14% | -18% | -1% | -8% | -2%
COc1ccccc1CN1CC(C(=O)NCc2ccc(C)c(F)c2)CCC1=O (configuration not stated) | -2% | . | 1% | . | -6% | 2%
Cc1ccc(NC(=O)O/N=C/c2ccc(N(C)C)cc2)cc1 | 12µM* | . | 26% | . | ? | 15%
CCc1c(C)sc(NC(=O)c2cc(-c3ccc(O)cc3)on2)c1C#N | 0% | 14% | 2% | 20% | 0% | 0%
Cc1ccc(Cn2c(Cc3ccccc3)nc3ccccc32)cc1 | ? | -35% | -2% | 0% | -1% | -6%
COc1ccc(-c2cc(-c3ccccc3)c(C#N)c(S(C)=O)n2)cc1 (configuration not stated) | 0% | -26% | -19% | -4% | -4% | -4%
CC1(COc2ccc(CC3SC(=O)NC3=O)cc2)CCCCC1 (configuration not stated) | . | 5% | . | 0% | . | .
COc1cccc(C=Nc2cccc3c(=O)[nH][nH]c(=O)c23)c1O | 0.6µM* | 9% | 0% | ? | -3% | ?
SMILES | FLuc modulator | SMN2 splice enh | Rab9 promoter act | Luc counter | NPC1 prom act | ELG1 genotoxic
COc1ccc(-c2nc3n(n2)C(c2ccc(OC)c(OC)c2)C(C(=O)Nc2cccnc2)=C(C)N3)cc1 (configuration not stated) | -7% | . | . | . | . | .
CCOC(=O)C1(Cc2ccccc2)CCCN(C(=O)c2cnn(CC)c2)C1 (configuration not stated) | 15µM* | . | 4µM* | . | ? | ?
CC1(C)Cc2c(sc(/N=C/N3CCCCCC3)c2C#N)C(C)(C)N1 | -4% | 14% | -4% | 0% | 2% | 0%
COCCn1c(C)cc(C(=O)COC(=O)C23CC4CC(CC(O)(C4)C2)C3)c1C | 1.5µM* | ? | 0.35µM* | 10% | 0.35µM* | ?
Cc1cccc(NC(=O)/C(C#N)=C\c2cccnc2)c1 | ? | -12% | -2% | 1% | 0% | -2%
CCSc1nn2c(=O)c3ccccc3nc2s1 | 19µM* | 14µM* | 2.5µM* | ? | 3.5µM* | 5µM*
O=C(Nc1ccc(N2CCOCC2)nc1)c1cccs1 | ? | 11µM* | 2.5µM* | -3% | ? | 16%
O=C(N/N=C/c1ccc(OC(=O)c2cccs2)cc1)c1ccccn1 | 1.5µM* | . | 3.2µM* | . | 2.5µM* | 7.3µM*
COc1ccc(S(=O)(=O)n2nc(C)c(S(=O)(=O)N3CCCCCC3)c2C)cc1C | -18% | . | . | . | . | .
Cc1c(-c2nc3ccccc3[nH]2)cnn1C | ? | . | -5% | . | 3% | 6%
O=C(NCCc1ccccc1)c1cnc(Cl)c(Cl)c1 | 24µM* | . | 14% | . | 19% | 13%
CCOC(=O)c1csc(NC(=O)C2=COCCO2)n1 | 15µM* | . | 2.8µM* | . | 2.5µM* | 9.2µM*
Cc1c(NC(=O)c2ccc(-c3ccccc3)cc2)cccc1C(=O)O | 0.6µM* | . | ? | . | ? | 0.29µM*
NC(=O)c1cccc2c3c([nH]c12)CCCC3 | 24µM* | -4% | -4% | -4% | 14% | 8%
CN(C)S(=O)(=O)c1nc(Cl)c2[nH]cnc2n1 | . | -1%[9.22 µM] | . | 0%[7.66 µM] | . | .
O=C(Nc1ccccc1NC(=O)c1c(F)cccc1F)c1c(F)cccc1F | -2% | . | -9% | . | 1% | -2%
COc1cc(C2Nc3ccccc3C(=O)N2c2ccc(Cl)cc2)c(Cl)cc1OCC(=O)O (configuration not stated) | ? | 13µM* | 2.5µM* | 1% | 3.2µM* | ?
COc1ccc(-c2csc(Nc3cccnc3)n2)cc1 | 6µM* | 7% | . | 3% | . | .
Cc1cc(C)nc(NS(=O)(=O)c2ccc(NC(=O)COc3ccc(C(C)(C)C)cc3)cc2)n1 | 11µM* | -9% | . | . | . | .
Nc1c2c(nc3sc4c(c13)CCCC4)-c1ccccc1CC2 | 0.13µM* | . | 0.14µM* | . | 0.5µM* | 0.73µM*
Cc1ccc(NC(=O)Cn2c(=O)n(CCCCCC(=O)NCc3ccc(F)cc3)c(=O)c3sccc32)cc1C | 0% | -5% | . | . | . | .
Oc1ccc(N=Nc2c(O)ccc3ccccc23)cc1 | 27µM* | -21% | 11% | -14% | 16% | -1%
Cc1ccc(NC(=O)Nc2cn(CC(C)C)c(=O)c3ccccc23)cc1N(C)C | -14% | . | . | . | . | .
Cc1cccc(OCC(=O)Nc2ccc(OCc3cc(=O)n4cc(C)ccc4n3)cc2)c1 | 7% | . | . | . | . | .
